Here are results for 31 molecules from PubChem BioAssay.

Unmarked numbers belong to inactive results. Active and inactive are the calls of the source. Rule as the data show it, unless noted: active = inhibition above about 36%; inactive = the rest.

For assay [1], the system named is transactivating tegument protein VP16 (Human herpesvirus 1). The assay can be described thus: compounds suppressing VP16-driven luciferase signal – cell-based, luminescence, single concentration, counter-screen for SRC2 inhibitor project (AID 652007). To be noted: cell-based VP16 transactivation luciferase reporter, at 8.9 µM, active compounds read high.
Assay [2] has as its target Nuclear receptor coactivator 2 (Homo sapiens) (UniProt Q15596). Kind of assay: inhibition of GAL4-SRC2 driven luciferase expression – cell-based, luminescence, HEK293, triplicate, confirmation (AID 652008;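 active = mean inhibition above 46.5%, the solvent-only control mean plus 3 SD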;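 also: 0% = DMSO-treated cells and 100% = Gossypol at 36 µM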). To be noted: HEK293 GAL4-SRC2 luciferase reporter, at 8.9 µM, active compounds read high.

Nuclear receptor coactivator 2 (Homo sapiens), sequence (Q15596 whole entry, looked up, the tested form may be a part): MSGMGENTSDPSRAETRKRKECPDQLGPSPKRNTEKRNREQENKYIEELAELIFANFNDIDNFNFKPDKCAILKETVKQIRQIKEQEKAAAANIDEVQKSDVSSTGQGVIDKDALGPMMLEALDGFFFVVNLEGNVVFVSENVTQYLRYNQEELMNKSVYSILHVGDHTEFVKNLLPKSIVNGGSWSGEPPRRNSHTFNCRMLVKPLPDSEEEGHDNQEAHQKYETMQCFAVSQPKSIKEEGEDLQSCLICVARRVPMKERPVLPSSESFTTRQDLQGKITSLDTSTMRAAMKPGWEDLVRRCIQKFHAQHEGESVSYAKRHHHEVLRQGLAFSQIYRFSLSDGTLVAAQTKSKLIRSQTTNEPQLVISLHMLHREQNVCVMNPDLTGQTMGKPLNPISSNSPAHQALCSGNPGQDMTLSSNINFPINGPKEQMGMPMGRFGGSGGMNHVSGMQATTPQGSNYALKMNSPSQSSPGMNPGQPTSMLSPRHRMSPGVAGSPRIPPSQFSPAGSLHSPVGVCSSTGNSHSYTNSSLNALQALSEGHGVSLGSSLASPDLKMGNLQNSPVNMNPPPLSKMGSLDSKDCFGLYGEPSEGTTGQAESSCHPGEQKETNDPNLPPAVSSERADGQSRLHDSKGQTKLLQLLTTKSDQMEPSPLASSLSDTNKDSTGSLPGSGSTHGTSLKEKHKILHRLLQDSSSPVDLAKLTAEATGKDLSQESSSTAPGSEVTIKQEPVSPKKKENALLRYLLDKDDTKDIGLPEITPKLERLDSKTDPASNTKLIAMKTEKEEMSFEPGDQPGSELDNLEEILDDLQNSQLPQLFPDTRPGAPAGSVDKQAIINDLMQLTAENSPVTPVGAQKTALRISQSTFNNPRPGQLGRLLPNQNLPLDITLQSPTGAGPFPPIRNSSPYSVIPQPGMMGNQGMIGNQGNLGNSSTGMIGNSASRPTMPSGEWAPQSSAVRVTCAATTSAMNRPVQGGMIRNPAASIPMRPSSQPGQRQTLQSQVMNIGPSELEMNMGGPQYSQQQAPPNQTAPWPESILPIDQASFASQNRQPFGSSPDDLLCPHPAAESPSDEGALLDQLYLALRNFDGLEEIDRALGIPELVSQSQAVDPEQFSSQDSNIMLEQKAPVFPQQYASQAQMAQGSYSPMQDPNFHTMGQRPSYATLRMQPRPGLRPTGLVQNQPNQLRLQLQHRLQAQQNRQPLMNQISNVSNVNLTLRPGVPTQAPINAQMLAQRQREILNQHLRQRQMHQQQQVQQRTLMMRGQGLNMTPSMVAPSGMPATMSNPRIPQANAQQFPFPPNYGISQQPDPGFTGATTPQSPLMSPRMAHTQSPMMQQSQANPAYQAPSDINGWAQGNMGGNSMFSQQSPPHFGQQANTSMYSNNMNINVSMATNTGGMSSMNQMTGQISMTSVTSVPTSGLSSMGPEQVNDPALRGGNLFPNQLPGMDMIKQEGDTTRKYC

On to `COc1ccc(CNn2c(-c3cccs3)nc3ccccc3c2=O)cc1OC`, for which the results for the inhibition in assay [1] and in assay [2] were -9.43% and 33.2%, respectively.
For the molecule `CCOc1ccc(-c2nc(CSCC(=O)NC3CCN(Cc4ccccc4)CC3)c(C)o2)cc1`, the inhibition in assay [1] was 8.65%; in assay [2], 19.7%.
The matching figures for `CCOC(=O)C1CCN(C(=O)CCc2c(C)nc3cc(-c4ccccc4)nn3c2C)CC1`: -24.4% and 48.5% (active).
In the same order, the values of `CN1CCN(c2ccc(NC(=O)c3cc(S(N)(=O)=O)ccc3N3CCOCC3)cc2)CC1` are -1.08% and -8.5%.
Take `COc1ccc(-n2c(SCC(=O)NN=Cc3c(O)ccc4ccccc34)nnc2-c2ccc(C(C)(C)C)cc2)cc1`: the inhibition in assay [1] was -13%; in assay [2], 30.7%.
For `COc1ccc(C(=O)c2[nH]c(N)c(C(=O)NCCc3c[nH]c4ccccc34)c2-c2ccc(OC)c(OC)c2)cc1`, the inhibition in assay [1] was -9.46%; in assay [2], -4.51%.
In the same order, the values of `O=c1[nH]sc2ccccc12` are 7.96% and 8.22%.
For `C[C@H]1CCC[C@@H](O)CC(=O)c2c(O)cc(O)cc2CC(=O)O1`, the inhibition in assay [1] was 24%; in assay [2], 32.3%.
On to `Cc1nnc(SCC2=C(C(=O)O)N3C(=O)C(NC(=O)Cn4nc(C)c(Cl)c4C)C3SC2)s1` (configuration not stated), for which the inhibition in assay [1] was -2.47%; in assay [2], -7.12%.
In the same order, the values of `CN1CCN(S(=O)(=O)c2ccc(N(C)Cc3cccc(F)c3)nc2)CC1` are -0.35% and -11.8%.
In the same order, the values of `O=C(O)/C=C/C(=O)N(CC1CCCO1)C1CC(=O)N(c2c(Cl)cccc2Cl)C1=O` (configuration not stated) are -22.7% and -29.3%.
In the case of `CCOC(=O)c1ccc(-c2ccc(N3C(c4ccsc4)=Cc4ccc(F)cc4C3c3c[nH]c4ccc(C#N)cc34)cc2)cc1F` (configuration not stated), the results for the inhibition in assay [1] and in assay [2] were -3.42% and 33.6%, respectively.
`CCOc1ccc(-n2cc(C(=O)NCc3ccco3)c3cc(OC)c(OC)cc3c2=O)cc1`: the inhibition in assay [1] is 2.87%; in assay [2] it was -7.4%.
The matching figures for `Cc1cccnc1CN1CCN(C(=O)c2cc(COc3ccc4ncccc4c3)on2)CC1`: 8.23% and 15.3%.
In the same order, the values of `COc1ccc(/C=C2\SC(=S)N(CCCC(=O)Nc3ccc(O)cc3)C2=O)cc1` are 52.4% (active) and 35.3%.
`CC(C)(C)c1ccc(/C=C/C(=O)NCCCN2CCOCC2)cc1`: the inhibition was -13.2% in assay [1] and 4.98% in assay [2].
On to `CC(C)c1ccccc1NC(=O)COC(=O)CCN1C(=O)/C(=C\C=C\c2ccccc2)SC1=S`, for which the results for the inhibition in assay [1] and in assay [2] were 45.2% (active) and 77.6% (active), respectively.
In the same order, the values of `O=C(CN1C(=O)NC2(CCCCCC2)C1=O)Nc1ccc(Br)cc1Br` are -12.2% and 2.3%.
For the molecule `O=C(c1ccccc1)N1CCN(c2ncnc3sc4c(c23)CCC4)CC1`, the inhibition in assay [1] was 19.7%; in assay [2], 37.1%.
Take `O=c1c2ccccc2sn1-c1ccccc1`: the inhibition was -5.09% in assay [1] and -17.8% in assay [2].
Turning to `Cc1ccc(-c2noc(CCC(=O)NCCN3CCN(Cc4ccccc4)CC3)n2)cc1`, the values for the inhibition in assay [1] and in assay [2] were 12.2% and 41.6%, respectively.
The matching figures for `CCS(=O)(=O)c1ncc(Cl)c(C(=O)Nc2ccc(S(=O)(=O)N(C)c3ccccc3)cc2)n1`: 65.2% (active) and 98% (active).
For `COCc1ccc(C(=O)N2CCC(CCC(=O)Nc3cccc(C)c3)CC2)s1`, the inhibition is 27.4% in assay [1] and 46.9% (active) in assay [2].
As for `CCOC(=O)c1ccc(-c2ccc(N3C(c4cccc(OC)c4)=Cc4ccc(F)cc4C3CC(C)=O)cc2)cc1F` (configuration not stated), the inhibition in assay [1] is -0.77%; in assay [2], 21.3%.
Regarding `CCOC(=O)C1(Cc2ccc(Cl)cc2)CCN(C(C)Cc2ccc(O)c(OC)c2)CC1` (configuration not stated), the figures for the inhibition in assay [1] and in assay [2] were 15.9% and 30.1%, respectively.
As to `Cc1c(C)n(Cc2ccccc2)c2ncnc(Cl)c12`, the inhibition in assay [1] is 19.1%; in assay [2], 39.9%.
In the same order, the values of `Cc1cccc(C)c1NC(=O)C[n+]1cc(-c2ccccc2)n2c1CCC2` are -22.3% and -2.7%.
Take `CC(C)(C)n1nc(Cc2cccc3ccccc23)c2c(N)ncnc21`: the inhibition in assay [1] is 2.66%; in assay [2] it was 29.4%.
Consider `O=[N+]([O-])c1cc(C(F)(F)F)ccc1NCCCCNS(=O)(=O)c1ccc(Cl)cc1`, for which the inhibition was 3.03% in assay [1] and 43.3% in assay [2].
`Cc1nc([N+](=O)[O-])c(Sc2nc3ccc([N+](=O)[O-])cc3[nH]2)n1Cc1ccccc1`: the values for the inhibition in assay [1] and in assay [2] were -6.71% and 46.7% (active), respectively.
In the same order, the values of `CCOC(=O)CSc1[nH]c2cc(OC)ccc2c1[N+](=O)[O-]` are -31.1% and 3.3%.
